From PubChem BioAssay (Tox21) come the findings set out here.

Test [1] addresses Estrogen receptor beta (Homo sapiens) (UniProt Q92731). Nature of the test: qHTS assay to identify small molecule antagonists of the estrogen receptor beta (ER-beta) signaling pathway (AID 1259378; active means well fitted inhibition curve with a large enough effect in the signal ratio in the repeat runs, not every such curve was filed as active; the % refers to the signal ratio; further: potency means the concentration at half of the fitted maximal effect). An outline of the steps:
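ER-beta-UAS-bla HEK293T cells in 2% charcoal-stripped FBS medium treated with compound plus 1nM final 17-beta-estradiol for 16 hr at 37C. Beta-lactamase reporter read by FRET substrate fluorescence after 2 hours at room temperature.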
(In general: qHTS replaces the single test concentration by a dilution series.)

The nature of test [2]: qHTS assay to identify small molecule agonists of the androgen receptor (AR) signaling pathway in the presence of an antagonist - cell viability counter screen (AID 1259379). Further: nearly all actives have a fitted effect of over 25% in size. Further: potency means the concentration at half of the fitted maximal effect. The gist of the method: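 Counter screen for cell viability run in parallel with the AR agonist-mode luciferase assay. MDA-kb2 cells were co-treated with nilutamide (3.0uM final) and compounds, then incubated 16 hr at 37C, and CellTiter-Fluor fluorescence was measured.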

Test [3] is described as follows: qHTS assay to identify small molecule agonists of the estrogen receptor beta (ER-beta) signaling pathway - cell viability counter screen (AID 1259380). Further: nearly all actives have a fitted effect of over 30% in size. Further: potency means the concentration at half of the fitted maximal effect. An outline of the steps: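 In this qHTS counter screen, HEK293T cells carrying an ER-beta/UAS beta-lactamase reporter, grown in 2% charcoal-stripped FBS, received compound for 16 hr; ATP-based CellTiter-Glo luminescence was then read after 30 min at room temperature.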

Test [4] in a line: qHTS assay to identify small molecule antagonists of the estrogen receptor beta (ER-beta) signaling pathway - cell viability counter screen (AID 1259382). Further: series mostly up to about 92 µM; nearly all actives have a fitted effect of over 55% in size. The gist of the method: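 HEK293T ER-beta-UAS-bla, 2% charcoal-stripped FBS; compounds + 1nM E2 16 hr 37C; CellTiter-Glo luminescence, 30 min RT.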
A short description of test [5]: qHTS assay to identify small molecule agonists or antagonists of the thyroid stimulating hormone receptor (TSHR) signaling pathway - wild type cell line counter screen (AID 1259384; calls by dose curve). The gist of the method:
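Wild-type Hek293 cells, 800/well, 18 h at 37C, then compound with Ro20-1724 for 30 min RT. cAMP by HTRF (cAMP-d2/anti-cAMP cryptate), 1 h RT, fluorescence read. 15 concentrations, triplicates.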

Test [6] addresses Thyrotropin receptor (Homo sapiens) (UniProt P16473). Nature of the test: qHTS assay to identify small molecule antagonists of the thyroid stimulating hormone receptor (TSHR) signaling pathway (AID 1259385; calls by dose curve; further: nearly all actives have a fitted effect of over 20% in size; further: potency means the concentration at half of the fitted maximal effect). An outline of the steps:
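TSHR-HEK293 cells (800/well) plated 18 h, then compounds with Ro20-1724 and TSH at 1.5 ng/mL final, 30 min at room temperature. cAMP quantified by HTRF (cAMP-d2/anti-cAMP-cryptate, 1 h); 15 concentrations in triplicate.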

Test [7] can be described thus: qHTS assay to identify small molecule agonists of the estrogen receptor alpha (ER-alpha) signaling pathway in the presence of an antagonist - cell viability counter screen (AID 1259386).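 Further: cells exposed to compounds for 22 h at 37 °C before the viability read; nearly all actives have a fitted effect of over 30% in size.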 Further: potency means the concentration at half of the fitted maximal effect. An outline of the steps: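 Steps: 5-day stripped-FBS culture; seed and incubate 24hr; add ICI-182,780 (10.0nM final); pin 15-point compound titration; incubate 22hr at 37C; add CellTiter-Fluor at 21hr; read fluorescence.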

The target of test [8] is Progesterone receptor (Homo sapiens) (UniProt P06401). Nature of the test: qHTS assay to identify small molecule agonists of the progesterone receptor (PR) signaling pathway (AID 1346784; calls by dose curve; further: nearly all actives have a fitted effect of over 30% in size). The gist of the method: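 Cells (PR-UAS-bla HEK 293T, GripTite) were plated in assay medium containing 2% charcoal-stripped FBS and incubated 6 hr. Test compounds in DMSO were added for 16 hr at 37C. FRET substrate was then loaded for 2 hr at room temperature before fluorescence reading.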

For test [9] the target is unchanged. The test can be described thus: qHTS assay to identify small molecule antagonists of the progesterone receptor (PR) signaling pathway (AID 1346795; active means well fitted inhibition curve with a large enough effect in the signal ratio in the repeat runs, not every such curve was filed as active; the % refers to the signal ratio). An outline of the steps: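 Antagonist mode: compounds tested against 1 nM (final) promegestone stimulation in HEK293T cells expressing PR-UAS-bla reporter, 16 hr at 37C, 5% CO2; beta-lactamase activity detected via B/G FRET substrate after 2 hr at room temperature.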

Test [10] in a line: qHTS assay to identify small molecule antagonists of the progesterone receptor (PR) signaling pathway - cell viability counter screen (AID 1346798). Further: series mostly up to about 92 µM; nearly all actives have a fitted effect of over 50% in size. An outline of the steps:
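Counter screen for cytotoxicity: viability of PR-UAS-bla HEK293T cells was measured with CellTiter-Glo luminescence following 16 hr compound exposure in the presence of R5020.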

A short description of test [11]: qHTS assay to identify small molecule agonists of the progesterone receptor (PR) signaling pathway - cell viability counter screen (AID 1346799; calls by dose curve; further: nearly all actives have a fitted effect of over 45% in size). An outline of the steps:
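Cells (PR-UAS-bla HEK293T) are plated at 3,000/well in 2% charcoal-stripped FBS medium, rested 6 hr, dosed and incubated 16 hr at 37C. CellTiter-Glo is then added and luminescence measured after 30 min at room temperature.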

Test [12] in a line: qHTS assay to identify small molecule antagonists of the TGF-beta/Smad signaling pathway - cell viability counter screen (AID 1346824). Further: nearly all actives have a fitted effect of over 50% in size. The gist of the method: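 SBE-bla HEK 293T cells, incubated overnight, then compound plus 0.25 ng/mL TGF-beta1 (stock added) for 5 hr at 37 C. Viability was read in the same wells by CellTiter-Glo luminescence after 30 min at room temperature.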

Test [13] can be described thus: qHTS assay to identify small molecule agonists of the TGF-beta/Smad signaling pathway - cell viability counter screen (AID 1346829). Further: top concentration of the series differs between compounds; nearly all actives have a fitted effect of over 45% in size. An outline of the steps: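 Compound-treated SBE-bla HEK 293T cells (5 hr, 37 C) were assessed for viability with CellTiter-Glo in parallel with the reporter read.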
Test [14] can be described thus: qHTS assay to identify small molecule agonists of the TGF-beta/Smad signaling pathway (AID 1346859; active means well fitted activation curve with a large enough effect in the signal ratio in the repeat runs, not every such curve was filed as active; the % refers to the signal ratio; further: series mostly up to about 77 µM). An outline of the steps: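 Reporter line: HEK 293T with stably integrated SBE-controlled beta-lactamase. Compound exposure lasts 5 hr at 37 C and 5% CO2; substrate loading follows for 2 hr at room temperature, with emission read at 460 and 530 nm.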
Test [15] concerns the target Thyrotropin-releasing hormone receptor (Homo sapiens) (UniProt P34981). The test can be described thus: qHTS assay to identify small molecule antagonists of the thyrotropin-releasing hormone receptor (TRHR) signaling pathway (AID 1346877; active means well fitted inhibition curve with a large enough effect in the repeat runs, not every such curve was filed as active; further: series mostly up to about 51 µM). An outline of the steps: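 Human TRHR in HEK293 cells; inhibition of the intracellular calcium rise triggered by 1 nM TRH was followed by fluorescence over 3 min. Compounds were run at 15 concentrations, three replicates each.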

For test [16] the target is unchanged. Nature of the test: qHTS assay to identify small molecule agonists of the thyrotropin-releasing hormone receptor (TRHR) signaling pathway (AID 1346891; calls by dose curve;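 further: HEK293 cells expressing TRHR with calcium dye readout; series mostly up to about 58 µM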). The gist of the method:
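Cells: TRHR-Hek293, seeded and incubated 18 h. Dye loading: 2 h at 37 °C. Compound added from DMSO stock by pin tool. Read-out: kinetic calcium fluorescence over 3 min.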

A short description of test [17]: Human pregnane X receptor (PXR) small molecule agonists, qHTS cell viability counter screen (AID 1346977). Further: nearly all actives have a fitted effect of over 50% in size. Further: potency means the concentration at half of the fitted maximal effect. The gist of the method:
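Cytotoxicity counter screen run in the same wells as the PXR luciferase assay, using PXR-Luc HepG2 cells in charcoal-stripped serum medium. Viability: CellTiter-Fluor fluorescence after 24hr compound treatment.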

Test [18] in a line: Caspase-3/7 induction in HepG2 cells by small molecules, qHTS assay (AID 1346978). Further: nearly all actives have a fitted effect of over 15% in size. An outline of the steps: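 Wild-type HepG2 cells, 2,000/well, settled 5 hr at 37 C and 5% CO2, then compound-treated for 17 hr; caspase-3/7 activity read by luminescent Caspase-Glo 3/7 after 30 min at room temperature.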
Test [19] has as its target Estrogen receptor (Homo sapiens) (UniProt P03372). The test can be described thus: qHTS assay to identify small molecule agonists of the estrogen receptor alpha (ER-alpha) signaling pathway in the presence of an antagonist (AID 1259383; calls by dose curve; further: top concentration of the series differs between compounds; nearly all actives have a fitted effect of over 15% in size). The gist of the method:
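ER-alpha agonism measured under antagonist challenge: 10.0nM ICI-182,780 (final) plus compound, 15 concentrations, 22hr, VM7Luc4E2 ERE-luciferase cells. Read by luminescence.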

The target in test [20] is Androgen receptor (Homo sapiens) (UniProt P10275). The test can be described thus: qHTS assay to identify small molecule agonists of the androgen receptor (AR) signaling pathway in the presence of an antagonist (AID 1259381; calls by dose curve; further: nearly all actives have a fitted effect of over 15% in size). An outline of the steps:
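AR antagonist background: nilutamide 3.0uM final. Cell line: MDA-kb2, MMTV-driven luciferase, responsive to both AR and GR. Exposure 16hr, 37C, no CO2; ONE-Glo luminescence.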

Records with an inconclusive call do not appear. Activity calls are given as the source filed them. Unless noted, the call rests on the fitted dose curve; in most records, active means well fitted curve in the direction sought with a large enough effect in the repeat runs; inconclusive means weak or mixed curves; inactive means no such curve, though single readings can be large; an effect the other way counts as inactive or inconclusive.

Chain of Thyrotropin receptor (Homo sapiens) (P16473 whole entry, looked up): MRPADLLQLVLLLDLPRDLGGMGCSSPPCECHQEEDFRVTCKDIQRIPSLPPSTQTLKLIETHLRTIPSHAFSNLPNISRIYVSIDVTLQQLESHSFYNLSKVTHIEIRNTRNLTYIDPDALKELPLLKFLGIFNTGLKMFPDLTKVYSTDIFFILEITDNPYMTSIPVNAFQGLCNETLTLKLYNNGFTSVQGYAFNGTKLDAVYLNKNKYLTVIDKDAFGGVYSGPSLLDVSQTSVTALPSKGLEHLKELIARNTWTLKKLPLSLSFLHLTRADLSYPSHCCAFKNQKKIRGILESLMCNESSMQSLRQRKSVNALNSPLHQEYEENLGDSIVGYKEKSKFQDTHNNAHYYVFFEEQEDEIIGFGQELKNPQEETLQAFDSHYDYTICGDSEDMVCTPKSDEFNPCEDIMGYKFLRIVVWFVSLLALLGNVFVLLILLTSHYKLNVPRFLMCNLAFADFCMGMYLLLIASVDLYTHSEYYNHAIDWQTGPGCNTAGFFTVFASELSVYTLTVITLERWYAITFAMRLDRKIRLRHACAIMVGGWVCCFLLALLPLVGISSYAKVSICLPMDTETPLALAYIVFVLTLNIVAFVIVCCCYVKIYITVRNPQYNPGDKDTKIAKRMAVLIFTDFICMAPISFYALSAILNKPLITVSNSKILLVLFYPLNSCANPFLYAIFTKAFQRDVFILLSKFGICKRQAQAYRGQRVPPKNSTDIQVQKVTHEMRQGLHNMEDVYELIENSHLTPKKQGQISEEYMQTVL
Chain of Progesterone receptor (Homo sapiens) (P06401 whole entry, looked up): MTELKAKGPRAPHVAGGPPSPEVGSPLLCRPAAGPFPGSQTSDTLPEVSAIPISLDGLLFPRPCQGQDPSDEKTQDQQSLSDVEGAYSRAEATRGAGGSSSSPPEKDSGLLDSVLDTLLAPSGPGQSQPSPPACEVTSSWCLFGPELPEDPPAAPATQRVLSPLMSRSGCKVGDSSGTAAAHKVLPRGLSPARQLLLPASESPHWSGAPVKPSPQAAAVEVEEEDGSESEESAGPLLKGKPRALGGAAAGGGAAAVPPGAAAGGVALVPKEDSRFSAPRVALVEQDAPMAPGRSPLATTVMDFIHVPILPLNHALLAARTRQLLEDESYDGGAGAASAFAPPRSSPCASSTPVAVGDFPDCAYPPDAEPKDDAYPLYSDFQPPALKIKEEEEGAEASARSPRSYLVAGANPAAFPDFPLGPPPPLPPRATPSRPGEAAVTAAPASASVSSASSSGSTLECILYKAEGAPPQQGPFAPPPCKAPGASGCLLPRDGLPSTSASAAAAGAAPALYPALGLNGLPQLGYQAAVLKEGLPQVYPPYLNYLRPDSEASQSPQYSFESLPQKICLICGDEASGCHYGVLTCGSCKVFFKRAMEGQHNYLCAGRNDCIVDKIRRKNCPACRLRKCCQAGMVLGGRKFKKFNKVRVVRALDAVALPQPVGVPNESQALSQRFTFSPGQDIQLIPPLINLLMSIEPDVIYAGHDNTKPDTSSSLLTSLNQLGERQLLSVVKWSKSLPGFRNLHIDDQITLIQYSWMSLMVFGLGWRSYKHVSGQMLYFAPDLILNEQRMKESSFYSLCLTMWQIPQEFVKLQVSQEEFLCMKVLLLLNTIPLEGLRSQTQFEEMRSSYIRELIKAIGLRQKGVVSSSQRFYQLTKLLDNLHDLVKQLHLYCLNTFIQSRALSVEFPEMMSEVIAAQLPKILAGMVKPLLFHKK
Chain of Estrogen receptor (Homo sapiens) (P03372 whole entry, looked up): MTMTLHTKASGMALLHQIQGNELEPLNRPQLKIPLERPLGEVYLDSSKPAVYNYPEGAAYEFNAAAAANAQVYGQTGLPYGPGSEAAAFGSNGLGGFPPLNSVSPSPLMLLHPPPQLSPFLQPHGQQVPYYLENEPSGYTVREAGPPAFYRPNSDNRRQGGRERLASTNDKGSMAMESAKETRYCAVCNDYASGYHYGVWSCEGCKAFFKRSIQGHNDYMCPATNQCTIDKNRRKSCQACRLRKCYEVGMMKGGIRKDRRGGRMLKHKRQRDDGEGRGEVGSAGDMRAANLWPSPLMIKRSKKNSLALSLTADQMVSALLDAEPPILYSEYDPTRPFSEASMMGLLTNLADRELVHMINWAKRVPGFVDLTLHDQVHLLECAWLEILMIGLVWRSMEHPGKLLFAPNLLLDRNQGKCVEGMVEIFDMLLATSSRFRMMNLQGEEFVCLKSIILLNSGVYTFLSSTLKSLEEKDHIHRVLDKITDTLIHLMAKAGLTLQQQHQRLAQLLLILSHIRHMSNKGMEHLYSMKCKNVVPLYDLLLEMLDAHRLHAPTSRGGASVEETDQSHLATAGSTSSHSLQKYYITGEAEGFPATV
Chain of Thyrotropin-releasing hormone receptor (Homo sapiens) (P34981 whole entry, looked up): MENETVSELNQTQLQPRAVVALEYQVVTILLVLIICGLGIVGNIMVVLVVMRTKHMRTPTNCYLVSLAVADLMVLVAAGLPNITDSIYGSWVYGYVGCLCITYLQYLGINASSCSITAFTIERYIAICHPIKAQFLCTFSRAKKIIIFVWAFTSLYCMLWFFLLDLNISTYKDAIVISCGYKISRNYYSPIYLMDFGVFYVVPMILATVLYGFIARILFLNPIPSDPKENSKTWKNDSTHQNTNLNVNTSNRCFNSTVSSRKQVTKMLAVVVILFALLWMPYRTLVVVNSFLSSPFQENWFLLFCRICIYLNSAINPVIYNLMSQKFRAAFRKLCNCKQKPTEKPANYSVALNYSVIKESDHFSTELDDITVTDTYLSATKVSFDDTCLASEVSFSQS
Chain of Estrogen receptor beta (Homo sapiens) (Q92731 whole entry, looked up): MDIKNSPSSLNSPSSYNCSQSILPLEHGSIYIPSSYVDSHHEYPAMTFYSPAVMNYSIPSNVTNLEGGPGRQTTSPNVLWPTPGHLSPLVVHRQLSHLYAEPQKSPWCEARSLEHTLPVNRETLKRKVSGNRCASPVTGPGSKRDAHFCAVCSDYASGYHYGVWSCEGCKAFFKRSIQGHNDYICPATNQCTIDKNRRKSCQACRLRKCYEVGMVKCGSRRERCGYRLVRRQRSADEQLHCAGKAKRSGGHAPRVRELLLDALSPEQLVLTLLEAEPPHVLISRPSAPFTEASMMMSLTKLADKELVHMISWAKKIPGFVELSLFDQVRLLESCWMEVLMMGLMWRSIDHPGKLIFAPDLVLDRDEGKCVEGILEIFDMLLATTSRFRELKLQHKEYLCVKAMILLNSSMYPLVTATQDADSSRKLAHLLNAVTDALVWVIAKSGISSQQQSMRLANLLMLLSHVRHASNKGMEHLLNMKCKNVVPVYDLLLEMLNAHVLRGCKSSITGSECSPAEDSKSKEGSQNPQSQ
Chain of Androgen receptor (Homo sapiens) (P10275 whole entry, looked up): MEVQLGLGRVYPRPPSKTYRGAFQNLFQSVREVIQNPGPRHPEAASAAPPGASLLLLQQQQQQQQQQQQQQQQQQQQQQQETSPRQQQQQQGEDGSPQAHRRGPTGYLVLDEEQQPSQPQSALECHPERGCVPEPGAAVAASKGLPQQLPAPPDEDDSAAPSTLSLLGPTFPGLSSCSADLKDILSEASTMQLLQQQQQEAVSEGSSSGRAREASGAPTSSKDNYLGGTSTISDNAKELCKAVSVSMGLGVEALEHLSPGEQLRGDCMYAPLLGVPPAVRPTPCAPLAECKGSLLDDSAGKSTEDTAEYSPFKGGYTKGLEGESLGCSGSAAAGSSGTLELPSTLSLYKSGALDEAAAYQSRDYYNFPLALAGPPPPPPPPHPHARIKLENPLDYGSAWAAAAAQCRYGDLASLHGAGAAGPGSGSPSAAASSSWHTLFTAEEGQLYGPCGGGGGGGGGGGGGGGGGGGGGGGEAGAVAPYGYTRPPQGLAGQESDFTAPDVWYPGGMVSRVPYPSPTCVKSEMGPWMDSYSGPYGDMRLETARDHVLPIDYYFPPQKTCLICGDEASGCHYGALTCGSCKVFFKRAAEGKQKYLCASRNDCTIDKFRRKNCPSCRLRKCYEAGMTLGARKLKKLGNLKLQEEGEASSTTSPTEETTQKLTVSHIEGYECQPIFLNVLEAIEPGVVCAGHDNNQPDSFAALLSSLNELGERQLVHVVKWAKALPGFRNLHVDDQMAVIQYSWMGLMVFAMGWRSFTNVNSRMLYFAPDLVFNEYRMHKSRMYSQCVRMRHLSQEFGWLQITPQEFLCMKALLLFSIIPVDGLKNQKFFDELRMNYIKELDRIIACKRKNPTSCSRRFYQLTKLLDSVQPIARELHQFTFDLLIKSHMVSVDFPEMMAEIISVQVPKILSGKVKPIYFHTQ

Consider `ClC(Cl)=C(Cl)Cl`, for which the Potency result in [1], in test [2], in test [3], in test [4], in test [6] and in test [7] was “inactive” in each case. Also, the Potency entry in [8], in [9], in [10], in test [11], in [12] and in test [13] was “inactive” in each case. Further, the Potency entry in [15], in test [16], in [17] and in test [18] was “inactive” in each case. For the same molecule, the call in test [5] and in test [14] was inactive.
`Cn1[nH]nnc1=S`: the Potency entry in test [1], in test [2], in test [3], in [4], in [19] and in [6] was “inactive” in each case. Further, the Potency entry in test [7], in test [8], in test [12], in test [13], in test [15] and in test [16] was “inactive” throughout. The Potency entry in [17] and in [18] was “inactive” throughout. Further, the result in test [14] was inactive.
Consider `NNC(=O)c1ccccc1`, for which the Potency result in test [1], in [2], in test [3], in test [4], in [19] and in test [6] was “inactive” throughout. Moreover, the Potency result in [7], in [8], in [9], in test [10], in [11] and in test [12] was “inactive” each time. Also, the Potency entry in test [13], in [15], in test [16], in test [17] and in test [18] was “inactive” each time. For the same molecule, the molecule was called inactive in test [5] and in test [14].
`N#CCc1ccc(Cl)cc1`: the Potency entry in test [1], in test [2], in test [3], in test [4], in [19] and in test [7] was “inactive” throughout. For the same molecule, the Potency result in test [8], in [9], in [10], in test [11], in test [12] and in [13] was “inactive” each time. Besides, the Potency entry in test [15], in [16], in [17] and in [18] was “inactive” throughout. Moreover, the molecule was classed as inactive in test [14].
Turning to `O=CC(Br)(Br)Br`, the Potency result in test [1], in test [19], in [8], in test [9], in [10] and in test [11] was “inactive” each time. For the same molecule, the Potency result in [18] is “inactive”. In addition, the Potency is 30.5 µM (active) in [2], 21.6 µM (active) in test [3] and 43.1 µM (active) in [17]. Moreover, the call in test [5] and in [14] was inactive.
In the case of `N#CCCSCCC#N`, the Potency entry in [2], in test [3], in test [20], in [4], in test [19] and in test [6] was “inactive” in each case. Moreover, the Potency result in test [7], in [8], in test [9], in [10], in test [12] and in [13] was “inactive” each time. The Potency result in test [15], in test [16], in [17] and in [18] was “inactive” in each case. Also, the outcome in [5] and in [14] was inactive.
Consider `OC(c1ccc(Cl)cc1)(c1ccc(Cl)cc1)C(Cl)(Cl)Cl`, for which the Potency result in test [1], in test [3], in test [4], in [19], in [7] and in test [8] was “inactive” in each case. For the same molecule, the Potency entry in test [11], in test [12], in test [13], in [17] and in test [18] was “inactive” in each case. Moreover, the molecule was called inactive in test [5] and in [14]. Moreover, the Potency in [6] is 68.6 µM (active).
For the molecule `CC1(c2ccc(Oc3ccccc3)cc2)OC(=O)N(Nc2ccccc2)C1=O` (stereo not given), the Potency in [1] is 10.9 µM (active); in [2], 24.5 µM (active); in test [7], 30.8 µM (active); in [17], 27.5 µM (active). Besides, the Potency entry in [4], in test [19], in test [8], in test [13], in test [15] and in [16] was “inactive” each time. The call in test [5] and in test [14] was inactive.
